Experiment [1] concerns the target Cell division control protein 42 homolog (Homo sapiens) (UniProt P60953). Description: inhibition of fluorescent GTP binding to constitutively active Cdc42 – biochemical, multiplex bead flow cytometry, Bodipy-FL-GTP, dose response (AID 1333;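 active = fitted half-maximal concentration within the tested dose range, moderate curve steepness, a statistically real signal drop, and little compound fluorescence or tag-binding interference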). On the technique in general: In flow cytometry, cells or beads pass a laser one at a time.
The target is the same in experiment [2]. Description: inhibition of fluorescent GTP binding to wildtype Cdc42 – biochemical, multiplex bead flow cytometry, Bodipy-FL-GTP, dose response (AID 1334;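 active = fitted half-maximal concentration within the tested range, moderate curve steepness, significant signal drop, and little compound fluorescence or bead-linkage interference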). To be noted: bead-based flow cytometry, Bodipy-FL-GTP binding to GST-Cdc42; at 100 µM (top of the series) unless noted.
Experiment [3] concerns the target GTPase HRas (Homo sapiens) (UniProt P01112). Description: Ras wt fluorescent GTP loading blockade – biochemical, wildtype, multiplex bead flow cytometry, dose response (AID 1335;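 active = fitted half-maximal concentration within 10 nM to 100 µM, steepness 0.5 to 2, significant signal drop, low assay interference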). The settings on record: bead-based flow cytometry, Bodipy-GTP binding to GST-Ras; at 100 µM (top of the series) unless noted.
The test system of experiment [4] is Ras-related protein Rab-7a (dog), GTP binding. Description: blockers of fluorescent GTP binding to Rab7 – biochemical, wildtype, multiplex bead flow cytometry, dose response (AID 1336; call rule not given here).
The target of experiment [5] is Ras-related C3 botulinum toxin substrate 1 (Homo sapiens) (UniProt P63000). Description: inhibition of wildtype Rac1 nucleotide loading – biochemical, multiplex bead flow cytometry, dose response (AID 1340). The settings on record: GST-Rac1 beads, Bodipy-FL-GTP binding; at 100 µM (top of the series) unless noted.
For experiment [6], the target named is GTPase HRas (Homo sapiens) (UniProt P01112). Description: blockade of GTP loading onto mutant Ras – biochemical, activated mutant, multiplex bead flow cytometry, dose response (AID 1341;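 active = dose-response curve with midpoint inside the tested range, moderate steepness, significant amplitude and little compound fluorescence or bead-attachment interference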;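 note: GST-tagged constitutively activated Ras mutant immobilized on beads and multiplexed with other GTPases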).
Sequence of GTPase HRas (Homo sapiens) (P01112 whole entry, looked up): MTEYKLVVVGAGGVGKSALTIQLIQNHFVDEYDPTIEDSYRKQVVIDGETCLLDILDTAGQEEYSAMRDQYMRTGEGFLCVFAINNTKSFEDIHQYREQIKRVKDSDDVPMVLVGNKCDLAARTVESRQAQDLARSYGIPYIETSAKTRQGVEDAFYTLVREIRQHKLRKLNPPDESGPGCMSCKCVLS

For part of these data: Measured potencies and affinities stand elsewhere. The source made the active and inactive calls.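 Rule for the calls, unless noted: active = dose curve with midpoint inside tested range, moderate steepness, plateau gap beyond fit error, low compound glow and bead-link interference; inactive = the rest.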

Sequence of Cell division control protein 42 homolog (Homo sapiens) (P60953 whole entry, looked up): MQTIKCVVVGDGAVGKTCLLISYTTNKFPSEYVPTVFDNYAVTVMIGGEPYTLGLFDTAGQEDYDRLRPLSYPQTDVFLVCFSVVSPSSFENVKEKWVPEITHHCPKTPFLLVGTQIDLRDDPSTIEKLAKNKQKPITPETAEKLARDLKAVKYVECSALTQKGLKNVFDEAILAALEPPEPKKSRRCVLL

`CCOc1ccccc1NC(=O)CSc1ccc2nnc(-c3cccnc3)n2n1`: the compound was classed as inactive in experiment [1], in experiment [4] and in experiment [6]. The fluorescence, percent of control (lower = inhibition) in experiment [2] came out at 29.2%. In experiment [3], this compound gave a GTP binding, percent of control of 65.1%. Also, in experiment [5], the GTP binding signal, raw median fluorescence (lower = inhibition) (MCF (arbitrary fluorescence units)) turned out to be 136.

For `COc1cc([N+](=O)[O-])cc(/C=N/NC(=O)c2ccc(NC(=O)c3ccc(C)cc3)cc2)c1O`, the result in experiment [1], in experiment [4] and in experiment [6] was inactive. The fluorescence, percent of control (lower = inhibition) in experiment [2] is 33%. The compound also yielded a GTP binding, percent of control in experiment [3] of 77.6%. Further, in experiment [5], the GTP binding signal, raw median fluorescence (lower = inhibition) (MCF (arbitrary fluorescence units)) came to 226.

For the compound `COc1ccc(CC(=O)c2ccccc2C(=O)O)cc1`, the compound was classed as inactive in experiment [1], in experiment [4] and in experiment [6]. For the same compound, in experiment [2], the fluorescence, percent of control (lower = inhibition) came to 153%. Moreover, the GTP binding, percent of control in experiment [3] worked out at 143%. The same compound yielded a GTP binding signal, raw median fluorescence (lower = inhibition) (MCF (arbitrary fluorescence units)) in experiment [5] of 368.

For the compound `Cc1cccc(CSc2ncccc2C(=O)O)c1`, the result in experiment [1], in experiment [4] and in experiment [6] was inactive. Further, the fluorescence, percent of control (lower = inhibition) in experiment [2] was 69.2%. The compound also displayed a GTP binding, percent of control in experiment [3] of 70.8%. In experiment [5], this compound had a GTP binding signal, raw median fluorescence (lower = inhibition) (MCF (arbitrary fluorescence units)) of 314.

On to `O=C(/C=C/c1ccc(N2CCC(c3ccccc3)=N2)cc1)c1ccccc1`, for which the compound was classed as inactive in experiment [1], in experiment [4] and in experiment [6]. In addition, the fluorescence, percent of control (lower = inhibition) in experiment [2] was determined as 344%. The GTP binding, percent of control in experiment [3] worked out at 394%. The compound also displayed a GTP binding signal, raw median fluorescence (lower = inhibition) (MCF (arbitrary fluorescence units)) in experiment [5] of 651.

Take `CC(Sc1nnc(NC2CCCCC2)s1)C(=O)Nc1ccc2c(c1)C(=O)c1ccccc1C2=O` (stereo not given): the call in experiment [1], in experiment [4] and in experiment [6] was inactive. Also, the fluorescence, percent of control (lower = inhibition) in experiment [2] is 49.1%. This compound also yielded a GTP binding, percent of control in experiment [3] of 61.4%. The GTP binding signal, raw median fluorescence (lower = inhibition) (MCF (arbitrary fluorescence units)) in experiment [5] was 161.

On to `O=C(Cn1cnc2cc([N+](=O)[O-])ccc2c1=O)NCCc1ccc(F)cc1`, for which the compound was classed as inactive in experiment [1], in experiment [4] and in experiment [6]. In addition, the fluorescence, percent of control (lower = inhibition) in experiment [2] is 35.9%. Also, the GTP binding, percent of control in experiment [3] is 80.9%. This compound registered a GTP binding signal, raw median fluorescence (lower = inhibition) (MCF (arbitrary fluorescence units)) in experiment [5] of 182.

In the case of `Cc1nc(-c2cnn(-c3ccccc3)c2)c2cc(C)oc2n1`, the compound was classed as inactive in experiment [1], in experiment [4] and in experiment [6]. For the same compound, in experiment [2], the fluorescence, percent of control (lower = inhibition) turned out to be 61.7%. The GTP binding, percent of control in experiment [3] was 140%. This compound came in with a GTP binding signal, raw median fluorescence (lower = inhibition) (MCF (arbitrary fluorescence units)) in experiment [5] of 140.

As for `COc1ccccc1OCCn1cc(C(=O)O)c2cc(C)ccc21`, the outcome in experiment [1], in experiment [4] and in experiment [6] was inactive. Moreover, in experiment [2], the fluorescence, percent of control (lower = inhibition) was 62.1%. Further, the GTP binding, percent of control in experiment [3] was determined as 212%. The same compound returned a GTP binding signal, raw median fluorescence (lower = inhibition) (MCF (arbitrary fluorescence units)) in experiment [5] of 57.3.

For `CNC(=O)C(C)NS(=O)(=O)c1ccc(F)cc1` (stereo not given), the outcome in experiment [1], in experiment [4] and in experiment [6] was inactive. Further, in experiment [2], the fluorescence, percent of control (lower = inhibition) turned out to be 50.9%. This compound displayed a GTP binding, percent of control in experiment [3] of 66.5%. The same compound gave a GTP binding signal, raw median fluorescence (lower = inhibition) (MCF (arbitrary fluorescence units)) in experiment [5] of 236.

For `Cc1cc(/C=C2\SC(=S)N(Cc3ccco3)C2=O)c(C)n1-c1cccnc1`, the call in experiment [1], in experiment [4] and in experiment [6] was inactive. The fluorescence, percent of control (lower = inhibition) in experiment [2] is 137%. The compound also displayed a GTP binding, percent of control in experiment [3] of 95.2%. In experiment [5], the GTP binding signal, raw median fluorescence (lower = inhibition) (MCF (arbitrary fluorescence units)) stood at 209.

Turning to `Cc1cc(C)n2nc(SCCOc3ccccc3F)nc2n1`, the outcome in experiment [1], in experiment [4] and in experiment [6] was inactive. Besides, in experiment [2], the fluorescence, percent of control (lower = inhibition) is 34.1%. In experiment [3], this compound registered a GTP binding, percent of control of 72.5%. In addition, the GTP binding signal, raw median fluorescence (lower = inhibition) (MCF (arbitrary fluorescence units)) in experiment [5] was found to be 144.

Regarding `O=[N+]([O-])c1ccc2c(c1)c(-c1ccccc1)nc1nncn12`, the outcome in experiment [1], in experiment [4] and in experiment [6] was inactive. In addition, the fluorescence, percent of control (lower = inhibition) in experiment [2] stood at 31.3%. In addition, in experiment [3], the GTP binding, percent of control is 72.1%. The same compound gave a GTP binding signal, raw median fluorescence (lower = inhibition) (MCF (arbitrary fluorescence units)) in experiment [5] of 203.

As to `COc1cc(/C=C(/C#N)c2nc3ccccc3[nH]2)ccc1OCc1ccc(C(=O)O)o1`, the call in experiment [1], in experiment [4] and in experiment [6] was inactive. The fluorescence, percent of control (lower = inhibition) in experiment [2] worked out at 21.9%. The compound also had a GTP binding, percent of control in experiment [3] of 59.6%. The same compound displayed a GTP binding signal, raw median fluorescence (lower = inhibition) (MCF (arbitrary fluorescence units)) in experiment [5] of 116.

Consider `Cc1ccc(O)c(N=Cc2cc(Cc3ccccc3)cc([N+](=O)[O-])c2O)c1`, for which the compound was classed as inactive in experiment [1], in experiment [4] and in experiment [6]. The fluorescence, percent of control (lower = inhibition) in experiment [2] came to 30.7%. Also, in experiment [3], the GTP binding, percent of control is 72.6%. Further, in experiment [5], the GTP binding signal, raw median fluorescence (lower = inhibition) (MCF (arbitrary fluorescence units)) worked out at 111.

These data come from PubChem BioAssay.
